High-throughput results from PubChem BioAssay.
CYP2C9 act: human CYP2C9 activators, primary screen, biochemical, luminescence; activation factor at 5 µM; recombinant CYP2C9, luciferin-H conversion; active compounds read high; factor 1 = untreated enzyme, 0 = blocked; Cytochrome P450 2C9 (Homo sapiens), P11712; AID 1024, 2008; hit rate 1.4% among 96,000;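 active = activation factor of 2 or more for CYP2C9 at a 5 µM dose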
CYP2C9 inhib: blockers of cytochrome P450 2C9 activity – biochemical, luminescence, ADME assay, primary screen; hit rate 20% among 96,000; CYP2C9 Supersomes, luciferin-H conversion; inhibition, % at 5 µM; P11712;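 active = blocking of liver enzyme CYP2C9 beyond about 50% at 5 µM, limit read from the data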
CYP2C19 activ: human CYP2C19 activators, primary screen, biochemical, luminescence; 96,000 tested, under 10 active; activation factor at 5 µM; Cytochrome P450 2C19 (Homo sapiens), P33261; recombinant CYP2C19, luciferin-H EGE luminescence; active compounds read high; 0 = fully inhibited enzyme, 1 = untreated enzyme;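 active = activation factor of at least 2 at 5 µM in the primary screen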
Target sequence (P33261 whole entry, looked up): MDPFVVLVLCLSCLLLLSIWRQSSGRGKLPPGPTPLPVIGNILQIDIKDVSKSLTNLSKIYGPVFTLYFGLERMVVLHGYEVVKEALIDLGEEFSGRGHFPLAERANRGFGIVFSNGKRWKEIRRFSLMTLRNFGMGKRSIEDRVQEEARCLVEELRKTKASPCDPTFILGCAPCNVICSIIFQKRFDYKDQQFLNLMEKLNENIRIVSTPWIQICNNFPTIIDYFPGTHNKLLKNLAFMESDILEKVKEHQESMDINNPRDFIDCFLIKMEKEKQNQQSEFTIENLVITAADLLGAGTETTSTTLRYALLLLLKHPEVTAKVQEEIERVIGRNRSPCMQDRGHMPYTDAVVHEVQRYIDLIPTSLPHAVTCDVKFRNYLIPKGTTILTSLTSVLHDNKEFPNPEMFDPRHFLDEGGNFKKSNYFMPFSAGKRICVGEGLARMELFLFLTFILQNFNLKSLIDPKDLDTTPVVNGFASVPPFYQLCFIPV
CYP2C19 inhib: blockers of cytochrome P450 2C19 activity – biochemical, luminescence, ADME assay, primary screen; P33261; CYP2C19 Supersomes, luciferin-H EGE luminescence, 30 min; inhibition, % at 5 µM; hit rate 21% among 96,000; AID 778, 2007;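 active = CYP2C19 inhibition above a set limit at 5 µM in the primary screen, cut at about 50% in these data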
PLAP activator: PLAP enzyme activators, biochemical, luminescence, HTS; Alkaline phosphatase, placental type (Homo sapiens), P05187; purified PLAP enzyme, luminescent substrate read-out; active compounds read high; activation fold at 20 µM; hit rate 1.2% among 96,000; AID 696, 2007; in the data active = activation fold above about 2
Numbers stand for hits; - = inactive. Only some compounds are listed: those with a hit (about 31% of all), similar ones and a draw of the others.

SMILES	CYP2C9 act	CYP2C9 inhib	CYP2C19 activ	CYP2C19 inhib	PLAP activator
O=C(CCN1CCN(c2ccccc2)CC1)Nc1ccccc1F	-	75	-	75	-
Cc1ccc2nsnc2c1S(=O)(=O)N1CCCC1	-	-	-	-	-
Cc1ccccc1NC(C)C(=O)N/N=C/c1ccccc1OCc1cccc(Br)c1 (configuration not stated)	-	76.4	-	-	-
Cc1ccccc1Cn1ccc(-c2ccc3c(c2)OCO3)n1	-	50	-	58	-
N#Cc1nc(COc2ccc(F)cc2)oc1N1CCC(Cc2ccccc2)CC1	-	70	-	-	-
CC(=O)c1c(C)[nH]c(C(=O)OCCCCN2C(=O)c3ccccc3C2=O)c1C	-	70.3	-	-	-
CCOC(=O)C1CCN(Cc2cnc(Oc3ccc(C(C)(C)C)cc3)s2)CC1	-	-	-	-	-
COc1ccc2nc(NC(=O)CSc3nc4ccccc4o3)sc2c1	-	-	-	62	-
COc1cccc(-c2nc(-c3ccccn3)no2)c1	-	-	-	75.2	-
Cc1ccc(CNC(=O)c2ccc(NC(=O)CCS(=O)(=O)c3cccs3)cc2)cc1	-	-	-	-	-
Cc1cc(C)nc(NS(=O)(=O)c2ccc(Br)s2)c1	-	-	-	52.0	-
COc1cccc(NC(=O)C(C#N)Cc2ccncc2)c1 (configuration not stated)	-	77	-	100	-
Cc1cc(C)cc(C(=O)O/N=C(\N)c2ccc(Br)cc2)c1	3.5	-	-	-	-
COC(=O)c1[nH]c2ccc(Br)cc2c1NC(=O)CN1CCCc2ccccc21	-	88	-	-	-
c1ccc(C2CC(c3cccs3)n3nnnc3N2)cc1 (configuration not stated)	-	73.6	-	83.2	-
COCCCNc1ncnc2nc[nH]c12	-	-	-	-	-
CCc1cc2c(N3CCN(c4ccccc4)CC3)ncnc2s1	-	56	-	-	-
COc1ccc(C(C(=O)NC(C)(C)C)N(Cc2ccco2)C(=O)CCC(=O)Nc2cc(C)on2)cc1 (configuration not stated)	-	69.4	-	-	-
O=C(Nc1ccc2c(c1)OCO2)C1CCCCN1S(=O)(=O)c1ccc(F)cc1 (configuration not stated)	-	63	-	100	-
Cc1nc(Nc2ccc3c(c2)OCCO3)c2oc3ccccc3c2n1	-	75.7	-	85.1	-
O=C(Cn1nnc(-c2ccccc2)n1)NCc1cccs1	-	-	-	72	-
Cc1nn2c(-c3ccc(Cl)cc3)nnc2s1	-	-	-	56	-
O=C(NCCc1ccccc1)c1cccnc1N1CCCCCC1	-	60.7	-	72.4	-
O=C(NC1=NCCS1)c1cccs1	-	-	-	-	-
COc1ccccc1CNC(=O)C(C)NS(=O)(=O)c1ccccc1 (configuration not stated)	-	-	-	-	-
SMILES	CYP2C9 act	CYP2C9 inhib	CYP2C19 activ	CYP2C19 inhib	PLAP activator
COC(=O)c1cc2sccc2n1Cc1ccc(C)cc1	-	-	-	-	-
CC(=O)Nc1ccc(N2C(=O)CSC2c2ccc(F)cc2)cc1 (configuration not stated)	-	-	-	-	-
O=C(OCCCCN1C(=O)c2ccccc2C1=O)c1n[nH]c2ccccc12	-	86.3	-	83.7	2
Cn1nnnc1SCc1ccc(C(=O)Nc2ccc(Br)cc2)cc1	-	-	-	-	-
COc1cc(-c2nn3c(COc4ccccc4)nnc3s2)cc(OC)c1OC	-	-	-	-	-
CCCc1cc(C(N)=O)c(NC(=O)c2ccoc2C)s1	-	88	-	67	-
CCOC(=O)c1ccc(C(=O)OCC)nc1	-	-	-	-	-
C=CCn1c(Cc2cccs2)nnc1SCC(=O)Nc1cc(OC)cc(OC)c1	-	-	-	79	-
O=c1cc(N2CCc3ccccc32)[nH]c(=O)n1Cc1ccc(F)cc1	-	-	-	-	-
Cc1oc(C(C)(C)C)cc1C(=O)Nc1cccc(/C=C/C(=O)O)c1	-	-	-	-	-
Cc1ccc(S(=O)(=O)N/N=C/c2ccc(OCC(=O)Nc3ccccc3Cl)cc2)cc1	-	84.5	-	-	-
Cc1ccccc1Nc1nc(N)nc(CSCc2c(C)noc2C)n1	-	57	-	64	-
COCc1cc(=O)[nH]c(Nc2nc3ccc(C)cc3o2)n1	-	-	-	-	-
COC(=O)CSc1ncc(OC)c(OC)n1	-	-	-	-	-
Fc1ccc(-c2nnc3ccc(N4CCCC4)nn23)cc1	-	-	-	-	-
CCC(c1nnnn1C1CCCC1)N1CCN(c2ccccc2)CC1 (configuration not stated)	-	-	-	-	-
Cc1onc(-c2c(Cl)cccc2Cl)c1C(=O)Nc1ccc2c(c1)OCO2	-	81	-	-	-
c1ccc(C(c2ccccc2)N2CCN(Cc3nnnn3C3CCCC3)CC2)cc1	-	97.7	-	96.5	-
Cc1cccc(C)c1NS(=O)(=O)c1c(C)[nH]c(=O)[nH]c1=O	-	-	-	-	-
Clc1ccc(OCc2nc(-c3ccc(Br)o3)no2)cc1	-	-	-	-	-
CCc1ccccc1NC(=O)c1ccc(F)c(S(=O)(=O)N2CCC(C(N)=O)CC2)c1	-	-	-	-	-
O=C(CCCn1c(=S)[nH]c2ccccc2c1=O)N1CCN(c2cccc(Cl)c2)CC1	-	-	-	-	-
CC(=O)OC1CCC(OC(C)=O)c2c1n([O-])c(C)c(C)[n+]2=O (configuration not stated)	-	-	-	-	-
CCOC(=O)/C(C#N)=c1/s/c(=C2\C=Cc3ccccc3N2CC)c(=O)n1CC	-	-	-	58	-
Cc1ccc(-n2c(-c3ccncc3)nnc2-c2ccco2)cc1	-	-	-	-	-
CCCCNc1nc2ccccc2[nH]1	-	-	-	-	2.7
O=C(CSc1nc2ccccc2n1Cc1ccccc1)N/N=C/c1ccco1	-	-	-	56	-
